Measurements as given in PubChem BioAssay (EPA / NIEHS).
Records with an inconclusive call do not appear. Activity calls are given as the source filed them. How the source made its calls, unless noted: active means hit-call score of the fitted dose curve at least 0.9, where 1 is the maximum; inactive means score below 0.9.

Assays:
[1] = target: Hypoxia-inducible factor 1-alpha (Homo sapiens) (UniProt Q16665); test: ATG_HIF1a_CIS: Attagene CIS-FACTORIAL HepG2 Assay for human Hypoxia Inducible Factor 1 (HIF1A) (AID 2282951); conditions: HepG2 Attagene cis-factorial HIF1a reporter transcription; actives raise or lower the signal
In short: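 Dosed 24 h, transfected HepG2 cells yielded total RNA whose reporter transcripts were RT-PCR-amplified and sized by capillary electrophoresis using fluorescent labelling; DMSO defined baseline, with gain and loss of signal both fitted.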

[2] = target: Hepatocyte nuclear factor 6 (Homo sapiens) (UniProt Q9UBC0); test: ATG_HNF6_CIS: Attagene CIS-FACTORIAL HepG2 Assay for human Hepatocyte Nuclear Factor 6 (HNF6) (AID 2282952); conditions: HepG2 Attagene cis-factorial HNF6 reporter transcription; actives raise or lower the signal
In short: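 Twenty-four-hour chemical treatment of reporter-transfected HepG2 cells precedes RNA isolation, DNase-treated reverse transcription and PCR of reporter sequences. Labelled fragments are sized by capillary electrophoresis and fitted bidirectionally versus DMSO.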

[3] = target: Heat shock factor protein 1 (Homo sapiens) (UniProt Q00613); test: ATG_HSE_CIS: Attagene CIS-FACTORIAL HepG2 Assay for human Heat Shock Transcription Factor 1 (HSE) (AID 2282953); conditions: HepG2 HSE cis-reporter, Attagene RNA transcription; actives raise or lower the signal
In short: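 Using HepG2 with transfected cis-driven reporter constructs, compound effects on endogenous factor activity are scored as reporter mRNA change at 24 h. Detection: RT-PCR, HpaI digestion, capillary electrophoresis; bidirectional fitting to DMSO.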

[4] = ATG_MRE_CIS: Attagene CIS-FACTORIAL HepG2 Assay for human Metal Responsive Element (MRE) (AID 2282954); conditions: HepG2 MRE cis-reporter transcription, Attagene multiplex; actives raise or lower the signal
In short: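 RT-PCR/capillary electrophoresis readout of reporter mRNA, 24 h post-dosing, in HepG2 cells transfected with multiplexed cis-regulated reporter constructs. Gain or loss of signal fitted bidirectionally against DMSO baseline.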

[5] = ATG_PBREM_CIS: Attagene CIS-FACTORIAL HepG2 Assay for human Phenobarbital-responsive Enhancer Module (PBREM) (AID 2282955); conditions: HepG2 PBREM cis-reporter, Attagene multiplexed transcription; actives raise or lower the signal
In short: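 Transfected liver-derived HepG2 cells exposed 24 h; PBREM reporter transcript quantified via RT-PCR and capillary electrophoresis, with activity in either direction referenced to DMSO.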

[6] = target: Paired box protein Pax-6 (Homo sapiens) (UniProt P26367); test: ATG_Pax6_CIS: Attagene CIS-FACTORIAL HepG2 Assay for human Paired Box 6 (PAX6) (AID 2282956); conditions: HepG2 CIS-FACTORIAL PAX6 reporter transcription, RNA readout; actives raise or lower the signal
In short: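 Read-out is reporter transcript level, measured by RT-PCR with fluorescent primer extension and capillary electrophoresis after 24 h dosing of transfected HepG2 cells. Activity in either direction fitted relative to DMSO control.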

[7] = ATG_PXRE_CIS: Attagene CIS-FACTORIAL HepG2 Assay for human Pregnane X Receptor Element (PXRE) (AID 2282957); conditions: HepG2 Attagene CIS-FACTORIAL PXRE reporter, mRNA; actives raise or lower the signal
In short: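 Bidirectional activity, baselined to DMSO, derived from reporter mRNA fluorescence (RT-PCR plus capillary electrophoresis) in HepG2 cells bearing cis-promoter reporter units, 24 h exposure.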

[8] = ATG_PPRE_CIS: Attagene CIS-FACTORIAL HepG2 Assay for human Peroxisome Proliferator-activated Response Element (PPRE) (AID 2282958); conditions: HepG2 PPRE cis-element reporter, Attagene transcription factor profiling; actives raise or lower the signal
In short: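 Measured endpoint: PPRE-controlled reporter mRNA, detected by RT-PCR and capillary electrophoresis fluorescence, from transiently transfected HepG2 cells 24 h after dosing. Curves fitted in both directions using DMSO baseline.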

[9] = ATG_RORE_CIS: Attagene CIS-FACTORIAL HepG2 Assay for human RAR-related Orphan Receptor Element (RORE) (AID 2282959); conditions: HepG2 Attagene cis-factorial RORE reporter, mRNA; actives raise or lower the signal
In short: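 Transiently transfected HepG2 reporter cells were treated 24 h. Reporter transcripts were detected by RT-PCR and capillary electrophoresis, with bidirectional fitting against DMSO.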

[10] = ATG_Sox_CIS: Attagene CIS-FACTORIAL HepG2 Assay for human SRY-box transcription factor (SOX) (AID 2282960); conditions: HepG2 Attagene cis-factorial SOX reporter, mRNA; actives raise or lower the signal
In short: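 Gain- or loss-of-signal endpoint, fitted bidirectionally with DMSO as negative control. Based on reporter mRNA from transfected HepG2 cells harvested 24 h post-treatment and quantified via RT-PCR and capillary electrophoresis.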

[11] = target: Transcription factor Sp1 (Homo sapiens) (UniProt P08047); test: ATG_Sp1_CIS: Attagene CIS-FACTORIAL HepG2 Assay for human Specificity Protein 1 (Sp1) (AID 2282961); conditions: HepG2 Sp1 cis-reporter transcription, actives raise or lower the signal
In short: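 Endpoint reflects endogenous Sp1 transcriptional activity, not an exogenous fusion protein: HepG2 cells with transfected cis-regulated reporters, 24 h dosing, RT-PCR/capillary electrophoresis mRNA read-out, DMSO-normalised bidirectional fit.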

[12] = ATG_SREBP_CIS: Attagene CIS-FACTORIAL HepG2 Assay for human Sterol Regulatory Element Binding (SREBP) (AID 2282962); conditions: HepG2 Attagene cis-factorial SREBP reporter, mRNA; actives raise or lower the signal
In short: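 Endogenous SREBP activity read as cis-element-driven reporter transcript in transiently transfected HepG2, 24 h post-dosing; quantified via RT-PCR plus capillary electrophoresis of fluorescent fragments. Gain or loss of signal fitted relative to DMSO baseline.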

[13] = ATG_TA_CIS: Attagene CIS-FACTORIAL HepG2 Assay for human TA Basal Promoter (AID 2282964); conditions: HepG2 Attagene CIS-factorial TA basal promoter reporter; actives raise or lower the signal
In short: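 Transient MRTU transfection of HepG2 preceded 24 h compound exposure. Reporter mRNA levels were then read by RT-PCR with capillary electrophoresis, and this background-control endpoint was fitted bidirectionally to DMSO.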

[14] = ATG_TCF_b_cat_CIS: Attagene CIS-FACTORIAL HepG2 Assay for human T-Cell-Factor with beta-catenin (TCF/b-cat) (AID 2282965); conditions: HepG2 TCF/beta-catenin cis-reporter transcription, actives raise or lower the signal
In short: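 HepG2, transient MRTU transfection, cis-element-driven reporters (endogenous TFs). 24 h compound exposure. Readout: reporter mRNA by RT-PCR + 6-FAM primer extension, HpaI digest, capillary electrophoresis. Gain/loss fit vs DMSO baseline.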

[15] = ATG_TAL_CIS: Attagene CIS-FACTORIAL HepG2 Assay for human TAL Basal Promoter (AID 2282966); conditions: HepG2 Attagene cis-factorial TAL promoter reporter; actives raise or lower the signal;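 further: background control endpoint measuring basal TAL promoter reporter mRNA not a specific factor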
In short: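 Human hepatoma HepG2 cells, transfected with promoter-regulated reporter units, were treated 24 h. Reporter transcript levels, measured through RT-PCR and capillary electrophoresis, were fitted for gain or loss relative to DMSO.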

[16] = ATG_TGFb_CIS: Attagene CIS-FACTORIAL HepG2 Assay for human Transforming Growth Factor (TGF) (AID 2282967); conditions: HepG2 Attagene CIS TGFb reporter, mRNA transcription; actives raise or lower the signal
In short: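 After a 24-hour incubation with compound, transfected HepG2 cells were lysed for RNA; reporter cDNA was amplified, fluorescently end-labeled and separated by CE. DMSO served as baseline for bidirectional fits.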

[17] = ATG_VDRE_CIS: Attagene CIS-FACTORIAL HepG2 Assay for human Vitamin D Receptor Element (VDRE) (AID 2282968); conditions: HepG2 VDRE cis-reporter transcription, actives raise or lower the signal
In short: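 Transient MRTU transfection of HepG2, 24 h compound exposure. Readout: reporter transcripts via RT-PCR and capillary electrophoresis, fluorescence. Bidirectional fit vs DMSO.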

[18] = target: Nuclear receptor subfamily 1 group I member 3 (Homo sapiens) (UniProt Q14994); test: ATG_CAR_TRANS: Attagene TRANS-FACTORIAL HepG2 Assay for human Constitutive Androstane Receptor (CAR) (AID 2282969; active means hit-call score of the fitted dose curve at least 0.9, where 1 is the maximum;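 further: activators raise reporter mRNA above DMSO so AC50 marks induction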); conditions: HepG2 Attagene TRANS-FACTORIAL CAR reporter
In short: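 Transiently transfected HepG2, multiplex TRANS reporters (CAR-Gal4 chimera driving GAL4-UAS reporter). 24 h dosing. Readout: reporter transcript by RT-PCR + capillary electrophoresis, fluorescence intensity; positive direction vs DMSO.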

[19] = target: Estrogen receptor (Homo sapiens) (UniProt P03372); test: ATG_ERa_TRANS: Attagene TRANS-FACTORIAL HepG2 Assay for human Estrogen Receptor alpha (ERa) (AID 2282970; active means hit-call score of the fitted dose curve at least 0.9, where 1 is the maximum); conditions: HepG2 Attagene TRANS ERa GAL4 reporter, mRNA
In short: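 Signal derives from fluorescence of labelled reporter PCR fragments separated by capillary electrophoresis. HepG2 cells transiently carrying multiple GAL4-UAS reporter units were treated 24 hours, and induction above DMSO baseline was fitted as activity.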

[20] = target: Signal transducer and activator of transcription 3 (Homo sapiens) (UniProt P40763); test: ATG_STAT3_CIS: Attagene CIS-FACTORIAL HepG2 Assay for human Signal Transducer and Activator of Transcription 3 (STAT3) (AID 2282963); conditions: HepG2, Attagene cis-factorial STAT3 reporter transcription; actives raise or lower the signal
In short: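 Readout: fluorescent reporter mRNA fragments resolved by capillary electrophoresis. Setup: HepG2 transfected with MRTUs reporting endogenous transcription-factor activity, dosed 24 h. Gain or loss of signal fitted bidirectionally against DMSO control.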

Measured: AC50

Sequence of Transcription factor Sp1 (Homo sapiens) (P08047 whole entry, looked up, the tested form may be a part): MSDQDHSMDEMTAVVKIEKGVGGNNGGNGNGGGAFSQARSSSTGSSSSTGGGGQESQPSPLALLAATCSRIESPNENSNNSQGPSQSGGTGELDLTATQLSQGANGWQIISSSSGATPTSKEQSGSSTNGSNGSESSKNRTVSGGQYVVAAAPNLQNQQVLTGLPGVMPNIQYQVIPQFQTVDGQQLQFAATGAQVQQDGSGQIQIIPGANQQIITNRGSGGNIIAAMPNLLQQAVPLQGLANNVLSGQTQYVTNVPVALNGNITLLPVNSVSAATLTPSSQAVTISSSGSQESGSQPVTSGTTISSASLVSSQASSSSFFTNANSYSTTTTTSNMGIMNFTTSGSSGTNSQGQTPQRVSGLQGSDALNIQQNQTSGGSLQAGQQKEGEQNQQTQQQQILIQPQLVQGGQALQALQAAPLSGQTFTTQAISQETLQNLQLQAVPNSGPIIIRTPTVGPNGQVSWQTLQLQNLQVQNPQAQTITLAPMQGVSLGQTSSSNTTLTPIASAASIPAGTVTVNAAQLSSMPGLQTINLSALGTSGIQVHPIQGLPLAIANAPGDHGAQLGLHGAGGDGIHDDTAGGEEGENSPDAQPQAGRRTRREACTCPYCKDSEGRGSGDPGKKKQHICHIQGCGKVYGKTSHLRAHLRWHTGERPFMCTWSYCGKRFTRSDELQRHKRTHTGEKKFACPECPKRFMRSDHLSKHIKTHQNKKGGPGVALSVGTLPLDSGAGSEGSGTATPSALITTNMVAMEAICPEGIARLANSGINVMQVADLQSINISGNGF
Sequence of Heat shock factor protein 1 (Homo sapiens) (Q00613 whole entry, looked up): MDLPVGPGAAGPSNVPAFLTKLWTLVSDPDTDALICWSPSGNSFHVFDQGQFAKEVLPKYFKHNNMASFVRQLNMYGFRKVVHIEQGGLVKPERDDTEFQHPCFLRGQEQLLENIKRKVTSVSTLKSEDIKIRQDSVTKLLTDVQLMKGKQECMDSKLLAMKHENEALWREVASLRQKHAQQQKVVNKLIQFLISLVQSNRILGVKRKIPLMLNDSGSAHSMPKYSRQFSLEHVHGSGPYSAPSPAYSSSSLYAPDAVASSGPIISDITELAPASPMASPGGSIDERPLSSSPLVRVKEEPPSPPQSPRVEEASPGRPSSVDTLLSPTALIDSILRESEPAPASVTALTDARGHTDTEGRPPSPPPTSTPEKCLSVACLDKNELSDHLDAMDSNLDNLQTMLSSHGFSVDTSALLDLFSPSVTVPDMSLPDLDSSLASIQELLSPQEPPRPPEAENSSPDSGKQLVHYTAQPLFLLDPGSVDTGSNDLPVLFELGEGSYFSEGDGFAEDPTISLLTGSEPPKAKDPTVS
Sequence of Hepatocyte nuclear factor 6 (Homo sapiens) (Q9UBC0 whole entry, looked up, the tested form may be a part): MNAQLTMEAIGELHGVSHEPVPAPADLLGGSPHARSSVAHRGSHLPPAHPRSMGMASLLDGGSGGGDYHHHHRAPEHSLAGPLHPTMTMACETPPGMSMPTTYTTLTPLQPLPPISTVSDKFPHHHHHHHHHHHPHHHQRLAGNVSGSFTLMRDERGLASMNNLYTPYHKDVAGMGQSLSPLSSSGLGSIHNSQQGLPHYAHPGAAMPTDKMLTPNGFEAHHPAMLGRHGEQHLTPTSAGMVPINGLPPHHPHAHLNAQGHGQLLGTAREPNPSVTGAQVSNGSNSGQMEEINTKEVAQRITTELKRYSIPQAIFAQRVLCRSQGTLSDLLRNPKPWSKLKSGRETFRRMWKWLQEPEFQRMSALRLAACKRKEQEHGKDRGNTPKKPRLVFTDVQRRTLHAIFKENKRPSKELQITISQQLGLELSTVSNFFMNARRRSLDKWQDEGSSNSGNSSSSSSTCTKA
Sequence of Estrogen receptor (Homo sapiens) (P03372 whole entry, looked up, the tested form may be a part): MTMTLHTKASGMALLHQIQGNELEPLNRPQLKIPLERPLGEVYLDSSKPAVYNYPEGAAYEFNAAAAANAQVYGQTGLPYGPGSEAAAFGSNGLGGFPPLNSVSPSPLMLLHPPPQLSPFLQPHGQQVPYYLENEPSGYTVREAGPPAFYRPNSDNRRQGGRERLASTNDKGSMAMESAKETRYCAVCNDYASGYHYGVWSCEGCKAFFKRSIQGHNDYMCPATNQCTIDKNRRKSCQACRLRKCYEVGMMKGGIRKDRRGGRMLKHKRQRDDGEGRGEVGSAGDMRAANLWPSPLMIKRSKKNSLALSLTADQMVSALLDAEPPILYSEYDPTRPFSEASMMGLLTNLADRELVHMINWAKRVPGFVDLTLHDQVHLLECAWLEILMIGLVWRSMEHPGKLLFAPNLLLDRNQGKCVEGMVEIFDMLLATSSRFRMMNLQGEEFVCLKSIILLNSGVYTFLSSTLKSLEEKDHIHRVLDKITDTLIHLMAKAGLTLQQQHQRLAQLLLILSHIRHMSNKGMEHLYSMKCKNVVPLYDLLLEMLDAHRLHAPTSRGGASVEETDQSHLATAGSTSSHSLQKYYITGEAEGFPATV
Sequence of Paired box protein Pax-6 (Homo sapiens) (P26367 whole entry, looked up): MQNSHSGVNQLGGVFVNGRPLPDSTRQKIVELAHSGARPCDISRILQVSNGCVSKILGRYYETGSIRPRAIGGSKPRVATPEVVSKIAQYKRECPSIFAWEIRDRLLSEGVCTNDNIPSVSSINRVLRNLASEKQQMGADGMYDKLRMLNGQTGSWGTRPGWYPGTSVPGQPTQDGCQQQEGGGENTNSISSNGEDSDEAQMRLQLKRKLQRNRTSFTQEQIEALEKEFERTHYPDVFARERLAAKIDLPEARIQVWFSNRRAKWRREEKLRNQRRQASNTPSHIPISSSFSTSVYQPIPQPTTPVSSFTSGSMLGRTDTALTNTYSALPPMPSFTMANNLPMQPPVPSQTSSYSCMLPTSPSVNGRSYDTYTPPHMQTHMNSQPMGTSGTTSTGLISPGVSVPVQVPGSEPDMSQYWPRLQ
Sequence of Hypoxia-inducible factor 1-alpha (Homo sapiens) (Q16665 whole entry, looked up): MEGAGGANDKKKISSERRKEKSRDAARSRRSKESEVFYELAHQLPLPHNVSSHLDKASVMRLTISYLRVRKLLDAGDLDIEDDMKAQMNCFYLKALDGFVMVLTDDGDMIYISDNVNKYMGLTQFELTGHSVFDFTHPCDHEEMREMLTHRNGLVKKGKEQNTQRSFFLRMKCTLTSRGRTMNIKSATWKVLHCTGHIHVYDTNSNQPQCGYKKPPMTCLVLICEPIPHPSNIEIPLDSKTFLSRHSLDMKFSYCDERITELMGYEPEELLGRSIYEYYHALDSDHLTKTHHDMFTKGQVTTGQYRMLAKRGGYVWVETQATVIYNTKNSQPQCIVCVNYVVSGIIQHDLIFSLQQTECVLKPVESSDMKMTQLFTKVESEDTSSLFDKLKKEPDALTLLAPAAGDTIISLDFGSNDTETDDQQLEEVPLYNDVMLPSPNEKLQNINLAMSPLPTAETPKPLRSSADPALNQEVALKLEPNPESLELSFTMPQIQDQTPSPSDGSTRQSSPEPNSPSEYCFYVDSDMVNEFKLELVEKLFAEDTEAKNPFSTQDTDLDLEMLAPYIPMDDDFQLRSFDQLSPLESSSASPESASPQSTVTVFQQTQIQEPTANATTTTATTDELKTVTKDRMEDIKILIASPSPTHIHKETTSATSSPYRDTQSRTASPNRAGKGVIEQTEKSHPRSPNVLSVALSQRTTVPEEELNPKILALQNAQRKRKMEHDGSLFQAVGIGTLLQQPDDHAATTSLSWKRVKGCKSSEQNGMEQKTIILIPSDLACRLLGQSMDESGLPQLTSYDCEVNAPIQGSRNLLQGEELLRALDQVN
Sequence of Signal transducer and activator of transcription 3 (Homo sapiens) (P40763 whole entry, looked up, the tested form may be a part): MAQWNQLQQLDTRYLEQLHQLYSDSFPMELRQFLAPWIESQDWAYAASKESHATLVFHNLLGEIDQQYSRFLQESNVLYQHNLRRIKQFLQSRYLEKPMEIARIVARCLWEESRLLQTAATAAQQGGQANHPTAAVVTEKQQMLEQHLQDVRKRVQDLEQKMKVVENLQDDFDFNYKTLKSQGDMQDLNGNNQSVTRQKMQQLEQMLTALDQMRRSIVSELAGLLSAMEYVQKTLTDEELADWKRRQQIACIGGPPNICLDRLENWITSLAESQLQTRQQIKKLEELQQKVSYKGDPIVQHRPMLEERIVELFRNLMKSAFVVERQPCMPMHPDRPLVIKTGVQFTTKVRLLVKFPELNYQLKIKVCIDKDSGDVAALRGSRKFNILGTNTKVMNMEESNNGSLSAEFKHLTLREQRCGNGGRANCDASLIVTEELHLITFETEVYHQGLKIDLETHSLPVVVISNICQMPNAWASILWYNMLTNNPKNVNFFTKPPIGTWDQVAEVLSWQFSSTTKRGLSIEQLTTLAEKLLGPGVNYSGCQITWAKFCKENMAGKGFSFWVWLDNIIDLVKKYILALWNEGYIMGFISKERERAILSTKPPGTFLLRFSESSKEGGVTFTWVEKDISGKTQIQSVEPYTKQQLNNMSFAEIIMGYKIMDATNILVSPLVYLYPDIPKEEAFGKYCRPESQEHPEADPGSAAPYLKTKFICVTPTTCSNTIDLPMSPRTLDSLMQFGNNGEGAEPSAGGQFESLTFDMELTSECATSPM
Sequence of Nuclear receptor subfamily 1 group I member 3 (Homo sapiens) (Q14994 whole entry, looked up, the tested form may be a part): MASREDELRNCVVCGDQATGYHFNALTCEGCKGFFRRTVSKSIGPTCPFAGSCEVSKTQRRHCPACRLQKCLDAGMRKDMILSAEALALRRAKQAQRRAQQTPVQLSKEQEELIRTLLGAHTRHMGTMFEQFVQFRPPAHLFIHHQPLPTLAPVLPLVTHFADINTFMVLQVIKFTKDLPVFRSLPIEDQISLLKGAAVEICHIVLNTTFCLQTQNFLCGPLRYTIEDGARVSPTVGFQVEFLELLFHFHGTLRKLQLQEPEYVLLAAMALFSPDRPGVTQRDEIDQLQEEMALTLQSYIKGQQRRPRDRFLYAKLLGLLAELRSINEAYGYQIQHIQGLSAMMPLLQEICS

CCOP(=S)(OCC)SCSc1cc(Cl)ccc1Cl
not listed: [20]
inactive: all other assays above

CCC[CH2][Sn]([Cl])([Cl])[CH2]CCC
active: [1] 1.24 µM | [3] 818 nM | [4] 1.24 µM | [6] 1.46 µM | [7] 0.865 µM | [8] 62.5 nM | [9] 584 nM | [10] 1.61 µM | [11] 966 nM | [12] 811 nM | [14] 1.82 µM | [17] 1.24 µM | [19] 1.86 µM
inactive: [2] | [5] | [20] | [13] | [15] | [16]

CCC(C)(C#N)N=NC(C)(C#N)CC (stereo unspecified)
active: [7] 22 µM
not listed: [17] | [18]
inactive: all other assays above
